Measured values as given in PubChem BioAssay (NCI).
This is part of a sample that, as a whole, favours compounds with a hit. Of some 83,000 tested, about 20% had one in any assay.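 48-hour exposure, single concentration, 96-well plates; percent growth endpoint where 0 means no net growth. Active: below 10.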 A number with no mark means an inactive call. Calls of active or inactive are those of the source.

Legend:
Assay in all cases: NCI-60 one-dose screen, 48 h (100 = growth as untreated, 0 = no growth, -100 = all killed)
Conditions in all cases: 10 µM unless noted
[1] = system: NCI-H23 lung
[2] = system: NCI-H226 lung
[3] = system: NCI-H322M lung
[4] = system: HOP-62 NSCLC
[5] = system: NCI-H460 lung
[6] = system: HOP-92 NSCLC
[7] = system: NCI-H522 lung
[8] = system: A549/ATCC NSCLC
[9] = system: 786-0 renal
[10] = system: COLO 205 colon

| SMILES | growth [1] | growth [2] | growth [3] | growth [4] [%] | growth [5] | growth [6] | growth [7] | growth [8] | growth [9] | growth [10] |
| --- | --- | --- | --- | --- | --- | --- | --- | --- | --- | --- |
| c1ccc(Nc2cc(-c3cccnc3)[nH]n2)cc1 | 105% | 94.1% | 95.5% | 84 | 111% | 94.4% | 89.5% | 93.3% | 98.1% | 106% |
| COc1ccc(C(=O)C[C@]2(O)C(=O)Nc3c(Cl)ccc(Cl)c32)cc1 | 44.3% | 58.8% | 47.5% | 40.4 | 10.1% | 62.1% | 13.4% | 53.4% | 55.9% | 7.6% (active) |
| Cc1c(C(=O)NCCCc2ccccc2)sc2ncc(-c3ccc(Br)cc3)n12 | 91.7% | 102% | 100% | 99.3 | 107% | 113% | 98.5% | 108% | 100% | 113% |
| O=c1c2cc(F)ccc2sc2c(N3CCNCC3)nc3ccc(F)cc3c12 | 61.3% | 83.8% | 55.4% | 57.5 | -88.4% (active) | 7.38% (active) | 8.28% (active) | 13.2% | 60.5% | -51.9% (active) |
| COc1ccc(S(=O)(=O)n2cc(C3OC(c4cc(OC)c(OC)c(OC)c4)=NN3C(C)=O)c3ccccc32)cc1OC (stereo not given) | 79.5% | 93.2% | 98% | 78.1 | 97.1% | 63.9% | 84% | 98.3% | 86.3% | 127% |
| Clc1ccc(C(/C=C/c2sc(Cl)nc2Cl)=N/Nc2cc(Cl)cc(Cl)c2)cc1 | 92.2% | 90.1% | 99.9% | 99.1 | 103% | 93% | 90.8% | 103% | 106% | 118% |
| Cc1cc(C)c(-c2c(N)cc(Br)cc2Br)c(N)c1 | 70.9% | 76.3% | 102% | 39.4 | 83% | -6% (active) | 62.9% | 55.5% | 45.9% | 54% |
| CCOC(=O)Nc1ccc(C(=O)/C=C/c2ccccc2)cc1 | 95% | 79.2% | 100% | 90.2 | 91.3% | 70.2% | 106% | 54.4% | 87.1% | 127% |
| COc1cc(C2CC(c3ccc(SC)cc3)=NN2C(C)=O)cc(OC)c1OC (stereo not given) | 70.5% | 85.3% | 91% | 80.1 | 48.6% | 83.7% | 35.2% | 58% | 84.6% | 64.6% |
| O=C(Nc1ccc(Br)cc1F)c1cc(Br)ccc1O | 0.13% (active) | -1.23% (active) | -4.81% (active) | 13 | 3.37% (active) | -14.6% (active) | -7.77% (active) | 8.21% (active) | 7.72% (active) | 85.6% |
| O=c1c2cc(F)ccc2sc2c(NCCCNCCO)nc3ccccc3c12 | 66.9% | 80.8% | 50% | 46.5 | -71.3% (active) | 3.78% (active) | 20.4% | 33.9% | 51.9% | -56.4% (active) |
| CCOC(=O)C1=C(N)Oc2c(sc3c(CC)cccc23)C1c1ccc(F)cc1 (stereo not given) | 47% | 49.5% | 67.2% | 32 | 17% | 63.5% | 26.4% | 47.4% | 35.4% | 51.1% |
